Data from the supplement of paper PMC11001985.

These targets were tested with C#CCNC(=O)CCSSCCC(=O)NCCc1ccc(C=O)c(C=O)c1 (assay: lysine labeling ratio R10:1 (500 µM / 50 µM probe), SILAC-ABPP in living cells; higher = lower intrinsic lysine reactivity toward the probe, active = 2 or less). Details: HeLa; probe concentrations 500 vs 50 µM.
Summary of the method: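 With forward and reverse label swaps, light and heavy SILAC HeLa cells, alive and in PBS at room temperature, were exposed to either 500 µM or 50 µM of an alkyne-tagged lysine probe bearing a disulfide link. After mixing, lysates were clicked to biotin-azide, cut with trypsin, pulled down on neutravidin, freed with DTT, alkylated and analysed on a TIMS-TOF Pro by LC-MS/MS. The per-lysine value R is the median over forward and reverse replicates of the filtered median high-probe/low-probe MS1 peptide ratio. It is capped at 20.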

Sequence of UniProt O75369 (O75369 whole entry): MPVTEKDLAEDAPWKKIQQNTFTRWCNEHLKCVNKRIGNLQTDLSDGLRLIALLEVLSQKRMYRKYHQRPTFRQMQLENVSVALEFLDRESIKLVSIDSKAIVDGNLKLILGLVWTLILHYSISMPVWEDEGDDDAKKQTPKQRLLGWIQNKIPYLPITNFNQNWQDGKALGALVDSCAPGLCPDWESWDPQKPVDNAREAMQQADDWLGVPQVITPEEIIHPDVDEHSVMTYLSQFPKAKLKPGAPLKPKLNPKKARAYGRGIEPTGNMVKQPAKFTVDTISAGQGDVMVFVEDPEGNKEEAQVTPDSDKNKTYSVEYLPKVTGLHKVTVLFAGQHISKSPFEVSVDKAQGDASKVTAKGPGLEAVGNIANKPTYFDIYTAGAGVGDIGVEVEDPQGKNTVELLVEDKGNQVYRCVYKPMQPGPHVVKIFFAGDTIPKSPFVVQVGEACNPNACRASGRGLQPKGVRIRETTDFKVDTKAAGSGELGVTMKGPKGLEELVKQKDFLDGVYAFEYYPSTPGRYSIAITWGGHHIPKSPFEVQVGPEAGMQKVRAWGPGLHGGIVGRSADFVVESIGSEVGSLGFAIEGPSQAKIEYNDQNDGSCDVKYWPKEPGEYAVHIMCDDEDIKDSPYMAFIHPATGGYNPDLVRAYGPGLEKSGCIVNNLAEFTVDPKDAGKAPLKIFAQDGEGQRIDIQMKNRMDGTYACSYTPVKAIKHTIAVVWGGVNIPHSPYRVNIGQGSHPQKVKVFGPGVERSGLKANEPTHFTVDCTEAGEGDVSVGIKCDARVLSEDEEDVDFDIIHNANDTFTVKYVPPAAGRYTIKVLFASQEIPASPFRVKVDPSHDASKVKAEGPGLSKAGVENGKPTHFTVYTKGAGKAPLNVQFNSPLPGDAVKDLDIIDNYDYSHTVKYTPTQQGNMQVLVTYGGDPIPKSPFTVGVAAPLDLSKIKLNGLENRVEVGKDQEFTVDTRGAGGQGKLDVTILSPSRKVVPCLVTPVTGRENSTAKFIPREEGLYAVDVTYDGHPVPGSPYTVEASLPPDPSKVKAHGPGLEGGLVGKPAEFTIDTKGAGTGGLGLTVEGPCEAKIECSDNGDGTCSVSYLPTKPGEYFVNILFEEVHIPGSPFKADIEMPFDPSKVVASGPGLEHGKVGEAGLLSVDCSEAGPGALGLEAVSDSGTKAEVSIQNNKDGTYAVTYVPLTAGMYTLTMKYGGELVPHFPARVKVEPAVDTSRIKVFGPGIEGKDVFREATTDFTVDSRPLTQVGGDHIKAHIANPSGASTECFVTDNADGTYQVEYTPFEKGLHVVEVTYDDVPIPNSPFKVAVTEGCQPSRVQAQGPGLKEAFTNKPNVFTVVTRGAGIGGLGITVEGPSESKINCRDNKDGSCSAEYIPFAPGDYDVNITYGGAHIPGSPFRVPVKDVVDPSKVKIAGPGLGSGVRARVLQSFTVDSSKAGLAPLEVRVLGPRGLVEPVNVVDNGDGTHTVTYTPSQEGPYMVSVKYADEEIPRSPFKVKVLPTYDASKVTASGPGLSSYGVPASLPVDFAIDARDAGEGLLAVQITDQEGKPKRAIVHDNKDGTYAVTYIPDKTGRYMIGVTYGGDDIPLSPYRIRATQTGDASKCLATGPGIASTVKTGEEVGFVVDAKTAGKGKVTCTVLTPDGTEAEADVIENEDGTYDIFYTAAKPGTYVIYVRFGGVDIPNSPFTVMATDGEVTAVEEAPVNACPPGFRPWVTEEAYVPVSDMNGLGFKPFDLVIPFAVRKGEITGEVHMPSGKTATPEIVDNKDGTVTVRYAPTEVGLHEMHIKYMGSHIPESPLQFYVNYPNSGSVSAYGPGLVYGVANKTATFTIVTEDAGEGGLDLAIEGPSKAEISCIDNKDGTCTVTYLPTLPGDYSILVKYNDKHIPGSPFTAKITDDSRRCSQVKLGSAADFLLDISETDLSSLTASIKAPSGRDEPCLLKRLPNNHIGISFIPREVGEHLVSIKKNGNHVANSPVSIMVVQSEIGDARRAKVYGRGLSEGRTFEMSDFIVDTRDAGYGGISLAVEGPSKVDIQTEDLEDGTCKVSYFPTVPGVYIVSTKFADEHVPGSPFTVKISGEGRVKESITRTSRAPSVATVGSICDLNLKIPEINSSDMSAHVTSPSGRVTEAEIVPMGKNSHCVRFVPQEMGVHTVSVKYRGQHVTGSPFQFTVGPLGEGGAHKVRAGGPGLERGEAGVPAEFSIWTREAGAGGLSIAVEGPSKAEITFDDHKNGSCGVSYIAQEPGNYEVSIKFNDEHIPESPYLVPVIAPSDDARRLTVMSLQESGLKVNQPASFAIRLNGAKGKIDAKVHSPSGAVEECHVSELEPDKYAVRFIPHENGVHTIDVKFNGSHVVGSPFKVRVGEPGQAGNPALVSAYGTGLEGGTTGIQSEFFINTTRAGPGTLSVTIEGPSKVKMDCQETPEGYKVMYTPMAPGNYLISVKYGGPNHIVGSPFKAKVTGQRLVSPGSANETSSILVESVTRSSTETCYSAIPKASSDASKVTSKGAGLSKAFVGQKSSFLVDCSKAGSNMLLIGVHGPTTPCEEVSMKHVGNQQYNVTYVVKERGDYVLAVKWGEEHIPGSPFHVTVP
Sequence of UniProt P05141 (P05141 whole entry): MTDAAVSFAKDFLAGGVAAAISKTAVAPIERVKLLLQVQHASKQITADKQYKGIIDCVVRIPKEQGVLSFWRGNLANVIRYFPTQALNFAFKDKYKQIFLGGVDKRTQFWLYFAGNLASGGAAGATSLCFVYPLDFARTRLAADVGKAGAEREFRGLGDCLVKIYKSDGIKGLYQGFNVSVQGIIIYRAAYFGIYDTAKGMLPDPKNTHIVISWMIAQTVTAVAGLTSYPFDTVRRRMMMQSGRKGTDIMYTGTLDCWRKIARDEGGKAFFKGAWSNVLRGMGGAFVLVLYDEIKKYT
Sequence of UniProt P35052 (P35052 whole entry): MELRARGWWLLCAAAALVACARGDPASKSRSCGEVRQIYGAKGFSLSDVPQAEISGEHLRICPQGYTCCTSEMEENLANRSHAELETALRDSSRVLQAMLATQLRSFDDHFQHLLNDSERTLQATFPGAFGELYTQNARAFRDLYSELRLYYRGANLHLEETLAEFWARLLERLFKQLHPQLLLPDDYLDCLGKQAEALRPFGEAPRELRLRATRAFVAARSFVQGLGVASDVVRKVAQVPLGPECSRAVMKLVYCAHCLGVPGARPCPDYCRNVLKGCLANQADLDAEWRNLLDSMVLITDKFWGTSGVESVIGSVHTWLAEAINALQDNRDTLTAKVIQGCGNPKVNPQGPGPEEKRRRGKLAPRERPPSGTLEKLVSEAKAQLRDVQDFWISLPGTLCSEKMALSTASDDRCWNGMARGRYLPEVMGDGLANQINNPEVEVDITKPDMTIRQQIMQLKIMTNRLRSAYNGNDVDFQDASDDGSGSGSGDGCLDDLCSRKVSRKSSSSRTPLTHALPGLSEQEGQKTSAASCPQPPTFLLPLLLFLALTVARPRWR
Sequence of UniProt P61019 (P61019 whole entry, looked up): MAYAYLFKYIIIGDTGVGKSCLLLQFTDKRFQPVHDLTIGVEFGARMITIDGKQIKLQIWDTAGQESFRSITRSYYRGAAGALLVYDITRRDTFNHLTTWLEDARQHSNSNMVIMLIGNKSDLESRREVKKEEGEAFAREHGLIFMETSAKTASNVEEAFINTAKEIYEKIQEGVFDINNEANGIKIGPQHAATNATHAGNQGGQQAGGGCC
Sequence of UniProt P06756 (P06756 whole entry): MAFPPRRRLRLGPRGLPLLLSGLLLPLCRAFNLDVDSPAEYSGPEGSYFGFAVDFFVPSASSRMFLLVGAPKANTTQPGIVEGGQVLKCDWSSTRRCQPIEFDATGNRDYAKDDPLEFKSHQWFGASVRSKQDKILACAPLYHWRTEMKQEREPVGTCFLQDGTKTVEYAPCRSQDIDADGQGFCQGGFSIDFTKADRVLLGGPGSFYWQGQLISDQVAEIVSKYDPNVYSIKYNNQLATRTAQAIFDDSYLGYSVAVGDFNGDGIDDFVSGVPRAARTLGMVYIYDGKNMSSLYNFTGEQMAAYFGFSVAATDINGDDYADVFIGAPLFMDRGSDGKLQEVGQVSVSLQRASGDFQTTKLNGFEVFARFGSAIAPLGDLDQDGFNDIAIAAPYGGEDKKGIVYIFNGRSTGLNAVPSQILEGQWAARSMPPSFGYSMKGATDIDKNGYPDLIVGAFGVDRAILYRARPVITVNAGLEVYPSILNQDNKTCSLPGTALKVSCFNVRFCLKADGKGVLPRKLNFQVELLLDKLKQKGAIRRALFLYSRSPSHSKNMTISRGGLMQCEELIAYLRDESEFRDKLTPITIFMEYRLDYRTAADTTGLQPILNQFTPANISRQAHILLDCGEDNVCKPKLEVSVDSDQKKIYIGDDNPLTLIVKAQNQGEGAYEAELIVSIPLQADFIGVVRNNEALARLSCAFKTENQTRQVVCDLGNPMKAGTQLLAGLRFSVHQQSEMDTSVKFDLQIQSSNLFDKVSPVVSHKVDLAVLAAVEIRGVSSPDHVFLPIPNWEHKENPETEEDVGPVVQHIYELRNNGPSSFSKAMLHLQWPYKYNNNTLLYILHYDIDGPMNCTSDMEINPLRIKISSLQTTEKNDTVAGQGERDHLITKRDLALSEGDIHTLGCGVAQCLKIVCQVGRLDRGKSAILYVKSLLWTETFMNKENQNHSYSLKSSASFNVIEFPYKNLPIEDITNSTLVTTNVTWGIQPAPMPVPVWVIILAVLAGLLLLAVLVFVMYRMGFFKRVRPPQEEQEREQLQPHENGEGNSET
Sequence of UniProt P54826 (P54826 whole entry): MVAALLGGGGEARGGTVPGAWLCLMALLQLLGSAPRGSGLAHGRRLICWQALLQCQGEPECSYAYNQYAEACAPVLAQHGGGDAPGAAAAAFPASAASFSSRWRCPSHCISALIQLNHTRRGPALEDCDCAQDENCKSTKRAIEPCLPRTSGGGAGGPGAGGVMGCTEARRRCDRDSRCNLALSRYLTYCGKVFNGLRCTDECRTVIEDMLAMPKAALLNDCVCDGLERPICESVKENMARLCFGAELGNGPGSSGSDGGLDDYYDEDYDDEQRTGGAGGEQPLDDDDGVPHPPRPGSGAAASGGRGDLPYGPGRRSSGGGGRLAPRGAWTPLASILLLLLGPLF

Row | Target | lysine labeling ratio R10:1
1 | UniProt P25705 (lysine site: K161) | 3.49 (inactive)
2 | CNP (lysine site: K402) (UniProt P09543) | 2.29 (inactive)
3 | ITGA5 (lysine site: K910) (UniProt P08648) | 3.88 (inactive)
4 | ANXA1 (lysine site: K185) (UniProt P04083) | 3.58 (inactive)
5 | SLC25A5 (lysine site: K105) (UniProt P05141) | 6.97 (inactive)
6 | UniProt P06576 (lysine site: K133) | 3.53 (inactive)
7 | GPC1 (lysine site: K363) (UniProt P35052) | 7.78 (inactive)
8 | HNRNPM (lysine site: K145) (UniProt P52272) | 2.08 (inactive)
9 | FLNB (lysine site: K409) (UniProt O75369) | 2.05 (inactive)
10 | SERPINH1 (lysine site: K94) (UniProt P50454) | 3.29 (inactive)
11 | FLNB (lysine site: K1241) (UniProt O75369) | 1.42 (active)
12 | SMOC1 (lysine site: K223) (UniProt Q9H4F8) | 4.99 (inactive)
13 | HSPA5 (lysine site: K96) (UniProt P11021) | 1.44 (active)
14 | RAB2A (lysine site: K130) (UniProt P61019) | 1.45 (active)
15 | ITGAV (lysine site: K514) (UniProt P06756) | 0.678 (active)
16 | GAS1 (lysine site: K140) (UniProt P54826) | 3.54 (inactive)
17 | UniProt P50281 (lysine site: K337) | 1.7 (active)
